# Source: paper PMC7156710, “The Sox2 transcription factor binds RNA”
# Experiments:
# Assay in all cases: fluorescence anisotropy; 10 mM Tris-HEPES pH 7.5, 8% Ficoll, 0.05% NP-40, 135 mM KCl, 15 mM NaCl, 1 mM DTT, 0.1 mg/mL BSA; 2 nM DNA or 3 nM RNA; low values mean tight binding
# Conditions in all cases: protein: recombinant; tags: N-terminal His6 and thrombin site, not removed; label: FAM; only (+) strand given; dsDNA, one strand shown
# [1] = biological target: Sox2-HMG (His6 retained) E78A (Homo sapiens, UniProt P48431 38-121, E78A)
# In short: (§1)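 Alanine-substituted Sox2-HMG domains were made by site-directed mutagenesis and Ni-NTA purified with the His6 tag retained. They were titrated against 2 nM fluorescein-labeled DNA or 3 nM fluorescein-labeled RNA in Tris-HEPES pH 7.5 binding buffer for at least 1 h. Polarization was read on a CLARIOstar, with triplicate titrations each read three times. Dissociation constants were fit in Kaleidagraph and expressed as the mutant-to-wild-type ratio.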
# [2] = biological target: Sox2-HMG (His6 retained) S72A (Homo sapiens, UniProt P48431 38-121, S72A)
# In short: as §1
# [3] = biological target: Sox2-HMG (His6 retained) E104A (Homo sapiens, UniProt P48431 38-121, E104A)
# In short: as §1
# [4] = biological target: Sox2-HMG (His6 retained) K58A (Homo sapiens, UniProt P48431 38-121, K58A)
# In short: as §1
# [5] = biological target: Sox2-HMG (His6 retained) H67A (Homo sapiens, UniProt P48431 38-121, H67A)
# In short: as §1
# [6] = biological target: Sox2-HMG (His6 retained) K42A (Homo sapiens, UniProt P48431 38-121, K42A)
# In short: as §1
# [7] = biological target: Sox2-HMG (His6 retained) M45A (Homo sapiens, UniProt P48431 38-121, M45A)
# In short: as §1
# [8] = biological target: Sox2-HMG (His6 retained) N63A (Homo sapiens, UniProt P48431 38-121, N63A)
# In short: as §1
# [9] = biological target: Sox2-HMG (His6 retained) K115A (Homo sapiens, UniProt P48431 38-121, K115A)
# In short: as §1
# [10] = biological target: Sox2-HMG (His6 retained) E70A (Homo sapiens, UniProt P48431 38-121, E70A)
# In short: as §1
# [11] = biological target: Sox2-HMG (His6 retained) K87A (Homo sapiens, UniProt P48431 38-121, K87A)
# In short: as §1
# [12] = biological target: Sox2-HMG (His6 retained) W79A (Homo sapiens, UniProt P48431 38-121, W79A)
# In short: as §1
# [13] = biological target: Sox2-HMG (His6 retained) E62A (Homo sapiens, UniProt P48431 38-121, E62A)
# In short: as §1
# [14] = biological target: Sox2-HMG (His6 retained) R114A (Homo sapiens, UniProt P48431 38-121, R114A)
# In short: as §1
# [15] = biological target: Sox2-HMG (His6 retained) S69A (Homo sapiens, UniProt P48431 38-121, S69A)
# In short: as §1
# [16] = biological target: Sox2-HMG (His6 retained) R96A (Homo sapiens, UniProt P48431 38-121, R96A)
# In short: as §1
# [17] = biological target: Sox2-HMG (His6 retained) R40A (Homo sapiens, UniProt P48431 38-121, R40A)
# In short: as §1
# [18] = biological target: Sox2-HMG (His6 retained) W51A (Homo sapiens, UniProt P48431 38-121, W51A)
# In short: as §1
# [19] = biological target: Sox2-HMG (His6 retained) S83A (Homo sapiens, UniProt P48431 38-121, S83A)
# In short: as §1
# [20] = biological target: Sox2-HMG (His6 retained) R111A (Homo sapiens, UniProt P48431 38-121, R111A)
# In short: as §1
# [21] = biological target: Sox2-HMG (His6 retained) E84A (Homo sapiens, UniProt P48431 38-121, E84A)
# In short: as §1
# [22] = biological target: Sox2-HMG (His6 retained) K95A (Homo sapiens, UniProt P48431 38-121, K95A)
# In short: as §1
# [23] = biological target: Sox2-HMG (His6 retained) F48A (Homo sapiens, UniProt P48431 38-121, F48A)
# In short: as §1
# [24] = biological target: Sox2-HMG (His6 retained) R74A (Homo sapiens, UniProt P48431 38-121, R74A)
# In short: as §1
# [25] = biological target: Sox2-HMG (His6 retained) Q61A (Homo sapiens, UniProt P48431 38-121, Q61A)
# In short: as §1
# [26] = biological target: Sox2-HMG (His6 retained) R88A (Homo sapiens, UniProt P48431 38-121, R88A)
# In short: as §1
# [27] = biological target: Sox2-HMG (His6 retained) K73A (Homo sapiens, UniProt P48431 38-121, K73A)
# In short: as §1
# [28] = biological target: Sox2-HMG (His6 retained) E86A (Homo sapiens, UniProt P48431 38-121, E86A)
# In short: as §1
# [29] = biological target: Sox2-HMG (His6 retained) R53A (Homo sapiens, UniProt P48431 38-121, R53A)
# In short: as §1
# [30] = biological target: Sox2-HMG (His6 retained) R113A (Homo sapiens, UniProt P48431 38-121, R113A)
# In short: as §1
# [31] = biological target: Sox2-HMG (His6 retained) T85A (Homo sapiens, UniProt P48431 38-121, T85A)
# In short: as §1
# [32] = biological target: Sox2-HMG (His6 retained) M49A (Homo sapiens, UniProt P48431 38-121, M49A)
# In short: as §1
# [33] = biological target: Sox2-HMG (His6 retained) R56A (Homo sapiens, UniProt P48431 38-121, R56A)
# In short: as §1
# [34] = biological target: Sox2-HMG (His6 retained) K80A (Homo sapiens, UniProt P48431 38-121, K80A)
# In short: as §1
# [35] = biological target: Sox2-HMG (His6 retained) Y110A (Homo sapiens, UniProt P48431 38-121, Y110A)
# In short: as §1
# [36] = biological target: Sox2-HMG (His6 retained) K103A (Homo sapiens, UniProt P48431 38-121, K103A)
# In short: as §1
# [37] = biological target: Sox2-HMG (His6 retained) K109A (Homo sapiens, UniProt P48431 38-121, K109A)
# In short: as §1
# [38] = biological target: Sox2-HMG (His6 retained) R43A (Homo sapiens, UniProt P48431 38-121, R43A)
# In short: as §1
# [39] = biological target: Sox2-HMG (His6 retained) R57A (Homo sapiens, UniProt P48431 38-121, R57A)
# In short: as §1
# [40] = biological target: Sox2-HMG (His6 retained) R98A (Homo sapiens, UniProt P48431 38-121, R98A)
# In short: as §1
# [41] = biological target: Sox2-HMG (His6 retained) N68A (Homo sapiens, UniProt P48431 38-121, N68A)
# In short: as §1
# [42] = biological target: Sox2-HMG (His6 retained) P112A (Homo sapiens, UniProt P48431 38-121, P112A)
# In short: as §1
# [43] = biological target: Sox2-HMG (His6 retained) N46A (Homo sapiens, UniProt P48431 38-121, N46A)
# In short: as §1
# [44] = biological target: Sox2-HMG (His6 retained) K65A (Homo sapiens, UniProt P48431 38-121, K65A)
# In short: as §1
# [45] = biological target: Sox2-HMG (His6 retained) H101A (Homo sapiens, UniProt P48431 38-121, H101A)
# In short: as §1
# [46] = biological target: Sox2-HMG (His6 retained) P64A (Homo sapiens, UniProt P48431 38-121, P64A)
# In short: as §1
# [47] = biological target: Sox2-HMG (His6 retained) M66A (Homo sapiens, UniProt P48431 38-121, M66A)
# In short: as §1
# [48] = biological target: Sox2-HMG (His6 retained) H105A (Homo sapiens, UniProt P48431 38-121, H105A)
# In short: as §1
# Chain of Sox2-HMG (His6 retained) Q61A (P48431 other isoform, or with tags, fused parts or gaps Q61A | Q61A Q61A): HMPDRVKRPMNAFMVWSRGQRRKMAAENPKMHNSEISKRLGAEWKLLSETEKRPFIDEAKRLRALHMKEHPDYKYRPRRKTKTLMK
# Chain of Sox2-HMG (His6 retained) E84A (P48431 other isoform, or with tags, fused parts or gaps E84A | E84A E84A): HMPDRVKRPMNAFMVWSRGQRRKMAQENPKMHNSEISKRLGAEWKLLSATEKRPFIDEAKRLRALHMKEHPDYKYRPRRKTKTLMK
# Chain of Sox2-HMG (His6 retained) K80A (P48431 other isoform, or with tags, fused parts or gaps K80A | K80A K80A): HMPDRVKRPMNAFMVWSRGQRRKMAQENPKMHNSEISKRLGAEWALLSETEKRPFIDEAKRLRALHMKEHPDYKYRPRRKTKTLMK
# Chain of Sox2-HMG (His6 retained) R98A (P48431 other isoform, or with tags, fused parts or gaps R98A | R98A R98A): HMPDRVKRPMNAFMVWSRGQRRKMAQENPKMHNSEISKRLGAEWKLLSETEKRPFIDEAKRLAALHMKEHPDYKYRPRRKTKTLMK
# Chain of Sox2-HMG (His6 retained) S69A (P48431 other isoform, or with tags, fused parts or gaps S69A | S69A S69A): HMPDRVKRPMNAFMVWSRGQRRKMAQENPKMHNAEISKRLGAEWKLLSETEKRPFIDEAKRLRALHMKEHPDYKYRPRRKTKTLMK
# Chain of Sox2-HMG (His6 retained) R40A (P48431 other isoform, or with tags, fused parts or gaps R40A | R40A R40A): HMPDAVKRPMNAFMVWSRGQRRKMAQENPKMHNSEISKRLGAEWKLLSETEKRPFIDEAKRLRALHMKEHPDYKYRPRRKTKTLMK
# Chain of Sox2-HMG (His6 retained) N46A (P48431 other isoform, or with tags, fused parts or gaps N46A | N46A N46A): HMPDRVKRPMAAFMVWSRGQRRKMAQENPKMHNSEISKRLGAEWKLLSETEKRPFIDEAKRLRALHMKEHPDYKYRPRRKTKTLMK
# Chain of Sox2-HMG (His6 retained) Y110A (P48431 other isoform, or with tags, fused parts or gaps Y110A | Y110A Y110A): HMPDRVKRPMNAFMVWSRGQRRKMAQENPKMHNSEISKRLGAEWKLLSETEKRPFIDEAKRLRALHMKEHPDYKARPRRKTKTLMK
# Chain of Sox2-HMG (His6 retained) S83A (P48431 other isoform, or with tags, fused parts or gaps S83A | S83A S83A): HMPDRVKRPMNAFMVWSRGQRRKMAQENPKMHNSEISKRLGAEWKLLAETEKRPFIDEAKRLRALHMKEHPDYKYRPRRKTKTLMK
# Chain of Sox2-HMG (His6 retained) R114A (P48431 other isoform, or with tags, fused parts or gaps R114A | R114A R114A): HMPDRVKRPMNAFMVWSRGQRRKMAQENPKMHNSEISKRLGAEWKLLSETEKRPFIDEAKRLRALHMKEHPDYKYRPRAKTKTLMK
# Chain of Sox2-HMG (His6 retained) K65A (P48431 other isoform, or with tags, fused parts or gaps K65A | K65A K65A): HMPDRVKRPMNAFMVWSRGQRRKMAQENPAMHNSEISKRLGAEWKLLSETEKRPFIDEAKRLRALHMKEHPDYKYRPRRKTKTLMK
# Chain of Sox2-HMG (His6 retained) M45A (P48431 other isoform, or with tags, fused parts or gaps M45A | M45A M45A): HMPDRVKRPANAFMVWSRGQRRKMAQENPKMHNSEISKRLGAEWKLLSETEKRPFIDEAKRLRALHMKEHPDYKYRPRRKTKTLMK
# Chain of Sox2-HMG (His6 retained) R56A (P48431 other isoform, or with tags, fused parts or gaps R56A | R56A R56A): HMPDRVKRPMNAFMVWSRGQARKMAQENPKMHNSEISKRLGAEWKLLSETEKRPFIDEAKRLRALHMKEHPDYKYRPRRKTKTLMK
# Chain of Sox2-HMG (His6 retained) M66A (P48431 other isoform, or with tags, fused parts or gaps M66A | M66A M66A): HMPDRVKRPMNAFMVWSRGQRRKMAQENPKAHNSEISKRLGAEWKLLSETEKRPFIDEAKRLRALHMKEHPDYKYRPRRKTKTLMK
# Chain of Sox2-HMG (His6 retained) R113A (P48431 other isoform, or with tags, fused parts or gaps R113A | R113A R113A): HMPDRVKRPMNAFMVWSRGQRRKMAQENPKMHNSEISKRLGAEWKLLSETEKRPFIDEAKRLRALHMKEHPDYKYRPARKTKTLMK
# Chain of Sox2-HMG (His6 retained) N68A (P48431 other isoform, or with tags, fused parts or gaps N68A | N68A N68A): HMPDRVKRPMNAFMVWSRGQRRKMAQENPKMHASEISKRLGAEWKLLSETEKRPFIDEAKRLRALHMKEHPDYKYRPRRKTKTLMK
# Chain of Sox2-HMG (His6 retained) R111A (P48431 other isoform, or with tags, fused parts or gaps R111A | R111A R111A): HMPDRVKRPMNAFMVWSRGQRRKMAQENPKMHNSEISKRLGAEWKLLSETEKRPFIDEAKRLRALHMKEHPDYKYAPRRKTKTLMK
# Chain of Sox2-HMG (His6 retained) R53A (P48431 other isoform, or with tags, fused parts or gaps R53A | R53A R53A): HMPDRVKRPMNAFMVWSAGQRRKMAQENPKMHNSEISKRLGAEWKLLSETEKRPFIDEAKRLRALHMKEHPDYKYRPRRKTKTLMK
# Chain of Sox2-HMG (His6 retained) K95A (P48431 other isoform, or with tags, fused parts or gaps K95A | K95A K95A): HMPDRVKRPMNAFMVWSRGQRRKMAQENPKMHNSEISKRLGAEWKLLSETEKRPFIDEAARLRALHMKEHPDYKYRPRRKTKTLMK
# Chain of Sox2-HMG (His6 retained) H105A (P48431 other isoform, or with tags, fused parts or gaps H105A | H105A H105A): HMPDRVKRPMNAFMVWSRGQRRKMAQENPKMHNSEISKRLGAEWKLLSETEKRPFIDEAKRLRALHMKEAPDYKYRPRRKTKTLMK
# Chain of Sox2-HMG (His6 retained) H101A (P48431 other isoform, or with tags, fused parts or gaps H101A | H101A H101A): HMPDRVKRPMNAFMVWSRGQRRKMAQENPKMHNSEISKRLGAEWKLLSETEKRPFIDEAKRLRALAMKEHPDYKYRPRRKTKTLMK
# Chain of Sox2-HMG (His6 retained) M49A (P48431 other isoform, or with tags, fused parts or gaps M49A | M49A M49A): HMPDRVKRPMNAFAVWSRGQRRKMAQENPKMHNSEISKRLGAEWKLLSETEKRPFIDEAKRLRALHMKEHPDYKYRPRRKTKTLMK
# Chain of Sox2-HMG (His6 retained) E78A (P48431 other isoform, or with tags, fused parts or gaps E78A | E78A E78A): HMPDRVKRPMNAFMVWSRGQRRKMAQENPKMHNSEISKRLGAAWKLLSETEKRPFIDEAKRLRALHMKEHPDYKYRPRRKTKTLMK
# Chain of Sox2-HMG (His6 retained) H67A (P48431 other isoform, or with tags, fused parts or gaps H67A | H67A H67A): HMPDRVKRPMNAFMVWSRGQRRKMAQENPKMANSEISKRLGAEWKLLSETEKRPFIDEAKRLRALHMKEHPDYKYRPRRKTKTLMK
# Chain of Sox2-HMG (His6 retained) R96A (P48431 other isoform, or with tags, fused parts or gaps R96A | R96A R96A): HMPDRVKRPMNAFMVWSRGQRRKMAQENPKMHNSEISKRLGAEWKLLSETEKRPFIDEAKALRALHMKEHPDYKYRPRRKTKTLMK
# Chain of Sox2-HMG (His6 retained) R57A (P48431 other isoform, or with tags, fused parts or gaps R57A | R57A R57A): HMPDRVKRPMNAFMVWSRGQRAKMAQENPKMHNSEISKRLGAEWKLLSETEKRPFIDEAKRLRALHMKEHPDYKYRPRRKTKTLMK
# Chain of Sox2-HMG (His6 retained) P112A (P48431 other isoform, or with tags, fused parts or gaps P112A | P112A P112A): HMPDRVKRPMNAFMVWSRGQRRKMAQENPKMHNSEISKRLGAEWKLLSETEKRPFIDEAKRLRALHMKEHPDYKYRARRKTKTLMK
# Chain of Sox2-HMG (His6 retained) K73A (P48431 other isoform, or with tags, fused parts or gaps K73A | K73A K73A): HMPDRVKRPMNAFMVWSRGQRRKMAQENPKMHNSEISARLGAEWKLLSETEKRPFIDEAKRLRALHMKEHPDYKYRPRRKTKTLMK
# Chain of Sox2-HMG (His6 retained) P64A (P48431 other isoform, or with tags, fused parts or gaps P64A | P64A P64A): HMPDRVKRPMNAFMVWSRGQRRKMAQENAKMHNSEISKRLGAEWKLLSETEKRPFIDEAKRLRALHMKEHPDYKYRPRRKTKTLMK
# Chain of Sox2-HMG (His6 retained) W79A (P48431 other isoform, or with tags, fused parts or gaps W79A | W79A W79A): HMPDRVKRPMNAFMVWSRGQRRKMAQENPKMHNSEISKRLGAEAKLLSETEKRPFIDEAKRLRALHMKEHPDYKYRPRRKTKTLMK
# Chain of Sox2-HMG (His6 retained) K58A (P48431 other isoform, or with tags, fused parts or gaps K58A | K58A K58A): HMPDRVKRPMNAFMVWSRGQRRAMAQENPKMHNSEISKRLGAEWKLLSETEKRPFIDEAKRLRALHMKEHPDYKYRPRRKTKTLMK
# Chain of Sox2-HMG (His6 retained) K42A (P48431 other isoform, or with tags, fused parts or gaps K42A | K42A K42A): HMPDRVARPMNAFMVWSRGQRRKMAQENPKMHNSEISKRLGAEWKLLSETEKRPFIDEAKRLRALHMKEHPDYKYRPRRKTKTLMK
# Chain of Sox2-HMG (His6 retained) K87A (P48431 other isoform, or with tags, fused parts or gaps K87A | K87A K87A): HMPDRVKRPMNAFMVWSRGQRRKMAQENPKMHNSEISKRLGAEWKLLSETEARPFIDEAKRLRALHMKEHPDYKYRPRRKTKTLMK
# Chain of Sox2-HMG (His6 retained) F48A (P48431 other isoform, or with tags, fused parts or gaps F48A | F48A F48A): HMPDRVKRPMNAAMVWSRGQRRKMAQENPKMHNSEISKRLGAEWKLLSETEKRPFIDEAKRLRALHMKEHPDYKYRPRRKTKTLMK
# Chain of Sox2-HMG (His6 retained) R74A (P48431 other isoform, or with tags, fused parts or gaps R74A | R74A R74A): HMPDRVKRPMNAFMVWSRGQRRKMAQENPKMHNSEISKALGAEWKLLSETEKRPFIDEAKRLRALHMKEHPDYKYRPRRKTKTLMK
# Chain of Sox2-HMG (His6 retained) R43A (P48431 other isoform, or with tags, fused parts or gaps R43A | R43A R43A): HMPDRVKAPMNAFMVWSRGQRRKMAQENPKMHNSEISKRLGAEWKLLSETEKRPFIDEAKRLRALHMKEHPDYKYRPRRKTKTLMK
# Chain of Sox2-HMG (His6 retained) E62A (P48431 other isoform, or with tags, fused parts or gaps E62A | E62A E62A): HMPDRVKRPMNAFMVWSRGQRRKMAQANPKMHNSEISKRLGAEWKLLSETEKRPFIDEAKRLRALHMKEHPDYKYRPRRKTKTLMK
# Chain of Sox2-HMG (His6 retained) N63A (P48431 other isoform, or with tags, fused parts or gaps N63A | N63A N63A): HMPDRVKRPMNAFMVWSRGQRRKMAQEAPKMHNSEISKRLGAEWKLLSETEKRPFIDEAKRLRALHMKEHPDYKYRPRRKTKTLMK
# Chain of Sox2-HMG (His6 retained) R88A (P48431 other isoform, or with tags, fused parts or gaps R88A | R88A R88A): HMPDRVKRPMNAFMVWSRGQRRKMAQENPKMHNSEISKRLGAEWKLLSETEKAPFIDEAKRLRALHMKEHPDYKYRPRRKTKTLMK
# Chain of Sox2-HMG (His6 retained) K115A (P48431 other isoform, or with tags, fused parts or gaps K115A | K115A K115A): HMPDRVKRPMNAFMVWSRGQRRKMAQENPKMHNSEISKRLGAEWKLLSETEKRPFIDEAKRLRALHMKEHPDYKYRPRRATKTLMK
# Chain of Sox2-HMG (His6 retained) W51A (P48431 other isoform, or with tags, fused parts or gaps W51A | W51A W51A): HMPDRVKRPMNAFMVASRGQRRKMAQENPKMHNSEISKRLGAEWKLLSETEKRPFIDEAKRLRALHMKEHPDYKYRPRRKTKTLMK
# Chain of Sox2-HMG (His6 retained) S72A (P48431 other isoform, or with tags, fused parts or gaps S72A | S72A S72A): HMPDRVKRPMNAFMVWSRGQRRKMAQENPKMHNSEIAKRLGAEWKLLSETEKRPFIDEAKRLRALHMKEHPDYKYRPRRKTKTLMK
# Chain of Sox2-HMG (His6 retained) E86A (P48431 other isoform, or with tags, fused parts or gaps E86A | E86A E86A): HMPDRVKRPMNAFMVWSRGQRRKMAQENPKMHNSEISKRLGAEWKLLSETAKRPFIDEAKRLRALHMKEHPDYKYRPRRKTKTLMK
# Chain of Sox2-HMG (His6 retained) E104A (P48431 other isoform, or with tags, fused parts or gaps E104A | E104A E104A): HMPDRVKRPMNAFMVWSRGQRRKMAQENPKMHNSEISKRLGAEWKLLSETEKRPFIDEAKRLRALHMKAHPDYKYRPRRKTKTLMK
# Chain of Sox2-HMG (His6 retained) K109A (P48431 other isoform, or with tags, fused parts or gaps K109A | K109A K109A): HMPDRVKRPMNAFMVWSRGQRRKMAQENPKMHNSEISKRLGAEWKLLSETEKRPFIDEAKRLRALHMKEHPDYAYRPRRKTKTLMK
# Chain of Sox2-HMG (His6 retained) K103A (P48431 other isoform, or with tags, fused parts or gaps K103A | K103A K103A): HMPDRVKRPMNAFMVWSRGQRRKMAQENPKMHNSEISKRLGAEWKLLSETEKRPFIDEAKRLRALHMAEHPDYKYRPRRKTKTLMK
sequence,measurement,setting,value
CGCGCCTTTGTTCCCGGGT,binding signal,[1],2.2 ± 1 Kd(mutant)/Kd(WT)
same,binding signal,[2],1.4 ± 0.4 Kd(mutant)/Kd(WT)
same,binding signal,[3],1.1 ± 0.3 Kd(mutant)/Kd(WT)
same,binding signal,[4],1.1 ± 0.5 Kd(mutant)/Kd(WT)
same,binding signal,[5],2.4 ± 0.7 Kd(mutant)/Kd(WT)
same,binding signal,[6],2.8 ± 1.8 Kd(mutant)/Kd(WT)
same,binding signal,[7],1.4 ± 0.7 Kd(mutant)/Kd(WT)
same,binding signal,[8],2.9 ± 1.4 Kd(mutant)/Kd(WT)
same,binding signal,[9],5.8 ± 1 Kd(mutant)/Kd(WT)
same,binding signal,[10],0.7 ± 0.4 Kd(mutant)/Kd(WT)
same,binding signal,[11],9.3 ± 1.4 Kd(mutant)/Kd(WT)
same,binding signal,[12],490 ± 20 Kd(mutant)/Kd(WT)
same,binding signal,[13],0.6 ± 0.3 Kd(mutant)/Kd(WT)
same,binding signal,[14],6.1 ± 2.2 Kd(mutant)/Kd(WT)
same,binding signal,[15],1.1 ± 0.5 Kd(mutant)/Kd(WT)
same,binding signal,[16],1.6 ± 1.1 Kd(mutant)/Kd(WT)
same,binding signal,[17],2 ± 1.9 Kd(mutant)/Kd(WT)
same,binding signal,[18],17 ± 2.8 Kd(mutant)/Kd(WT)
same,binding signal,[19],0.9 ± 0.2 Kd(mutant)/Kd(WT)
same,binding signal,[20],3 ± 0.8 Kd(mutant)/Kd(WT)
same,binding signal,[21],1.6 ± 0.3 Kd(mutant)/Kd(WT)
same,binding signal,[22],1.1 ± 1.1 Kd(mutant)/Kd(WT)
same,binding signal,[23],420 ± 120 Kd(mutant)/Kd(WT)
same,binding signal,[24],0.7 ± 0.4 Kd(mutant)/Kd(WT)
same,binding signal,[25],0.6 ± 0.2 Kd(mutant)/Kd(WT)
same,binding signal,[26],1.3 ± 0.7 Kd(mutant)/Kd(WT)
same,binding signal,[27],3 ± 0.6 Kd(mutant)/Kd(WT)
same,binding signal,[28],0.8 ± 0.1 Kd(mutant)/Kd(WT)
same,binding signal,[29],0.7 ± 0.2 Kd(mutant)/Kd(WT)
same,binding signal,[30],0.6 ± 0.5 Kd(mutant)/Kd(WT)
same,binding signal,[31],2.8 ± 0.3 Kd(mutant)/Kd(WT)
same,binding signal,[32],30 ± 5.4 Kd(mutant)/Kd(WT)
same,binding signal,[33],190 ± 70 Kd(mutant)/Kd(WT)
same,binding signal,[34],2.8 ± 0.9 Kd(mutant)/Kd(WT)
same,binding signal,[35],7.5 ± 3.5 Kd(mutant)/Kd(WT)
same,binding signal,[36],1.4 ± 1.3 Kd(mutant)/Kd(WT)
same,binding signal,[37],3.2 ± 0.8 Kd(mutant)/Kd(WT)
same,binding signal,[38],8.5 ± 2.2 Kd(mutant)/Kd(WT)
same,binding signal,[39],0.8 ± 0.3 Kd(mutant)/Kd(WT)
same,binding signal,[40],0.8 ± 0.5 Kd(mutant)/Kd(WT)
same,binding signal,[41],1.1 ± 0.5 Kd(mutant)/Kd(WT)
same,binding signal,[42],2.7 ± 1.2 Kd(mutant)/Kd(WT)
same,binding signal,[43],15 ± 8.4 Kd(mutant)/Kd(WT)
same,binding signal,[44],8.5 ± 1 Kd(mutant)/Kd(WT)
same,binding signal,[45],1.9 ± 0.2 Kd(mutant)/Kd(WT)
same,binding signal,[46],2.6 ± 0.1 Kd(mutant)/Kd(WT)
same,binding signal,[47],1.8 ± 0.9 Kd(mutant)/Kd(WT)
same,binding signal,[48],1.7 ± 1.9 Kd(mutant)/Kd(WT)
